Measurements as given in PubChem BioAssay AID624256 (NMMLSC, 2012).
Among all 360,000 compounds or so, about 3,700 (1%) were called active. Not shown: some 2% with an inconclusive outcome.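 How the source made its calls: active means normalized GFP-positive differentiation at or above the plate's own cutoff, the solvent-only control mean plus 3 SD; inconclusive means no clear call, values can overlap the other calls; inactive means the rest.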 What follows is part of a selection rich in actives, with near analogues and random picks from the rest.

Test: induction of myeloid progenitor differentiation, primary screen, cell-based, flow cytometry, MLPCN library (AID 624256);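 on GFP+ MAC1+ double positive: cells exposed to compound for four days before flow analysis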;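 on normalized GFP-positive differentiation: cells exposed to compound for four days before flow analysis; 0% = DMSO wells and 100% = fulvestrant positive control at 5 µM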
Details: ER-HoxA9 myeloid progenitors, lysozyme-GFP differentiation, at 10 µM; GFP+ MAC1+ double positive: measured here: differentiation confirmed by MAC1 staining, stronger effect = higher value; normalized GFP-positive differentiation: stronger effect = higher value

Compound	GFP+ MAC1+ double positive	outcome	normalized GFP-positive differentiation
CNc1nc2c(C)cccn2c(=O)c1C=Nc1ccc(OC)cc1	0.6%	inactive	–
COc1cccc(CN(C)C(=O)CC[C@H]2O[C@@H](n3cnc4c(NC(=O)c5ccccc5)ncnc43)[C@H](O)[C@@H]2O)c1	0.5%	inactive	–
CC(C)Oc1ccc(Cc2n[nH]c(=S)n2Cc2ccccc2)cc1Cl	0.3%	inactive	–
O=C1NC[C@H](Cc2ccc(O)cc2)N(C[C@H]2CCCN2C[C@H](Cc2ccccc2)N2C[C@H](Cc3ccccc3)N(CCc3ccccc3)C(=O)C2=O)C1=O	1%	inactive	–
O=C(Nc1ccccc1N1CCOCC1)c1ccncc1	1.1%	inactive	–
COc1ccc(C(C(=O)NCc2ccccc2)n2c(=O)c(-c3ccccc3)nc3ccccc32)cc1 (stereo unspecified)	5.2%	inactive	–
COc1cc2[nH]c(O)c(C=O)c2cc1OC	0.7%	inactive	–
Cc1cc(Cl)ccc1-c1nc(NCCN(C)C)nc2ccsc12	1.3%	inactive	–
Cc1ccc2cc(CN(c3ccc(C)c(C)c3)S(C)(=O)=O)c(=O)[nH]c2c1	0.3%	inactive	–
O=C(Nn1c(-c2ccc(Cl)cc2)nc2ccccc2c1=O)c1cccnc1Cl	2.1%	–	151% (active)
CC1(C)OC(=O)C2=C(C[C@@H](C3CC3)O[C@H]2c2ccc(Cl)cc2)O1	1.4%	inactive	–
Cc1ccc(Nc2ccccc2N)cc1	0.6%	–	231% (active)
S=c1[nH]nc(-c2cccs2)n1/N=C/c1cn(-c2ccccc2)nc1-c1ccc(Cl)cc1	0.1%	inactive	–
COc1ccc(OC)c(CN2C(=O)CCC2(C)c2nnnn2Cc2ccccc2)c1 (stereo unspecified)	0.7%	inactive	–
COCCCn1c(=O)/c(=C/c2ccccc2OC(C)C)s/c1=C(\C#N)C(=O)Nc1ccc(C(=O)O)cc1	2.8%	–	20.2% (active)
CCC(c1nc2ccccc2[nH]1)n1c(=O)c(-c2cccs2)nc2ccccc21 (stereo unspecified)	2.5%	inactive	–
Clc1ccc(-n2nnnc2-c2cnc(-c3ccccn3)nc2-c2cccs2)cc1	0.7%	inactive	–
COc1cccc(-c2nc3n(n2)C(c2ccccc2Cl)C(C(N)=O)=C(C)N3)c1 (stereo unspecified)	1.5%	inactive	–
COc1cccc(CNC(=O)[C@@H]2CCCN2C(=O)[C@@H]2CCCN2C(=O)c2ccccc2)c1	0.5%	inactive	–
CCOC(=O)[C@]12CCCC=C1N(CCC1=CCCCC1)C(=O)[C@H](CC(=O)NCCCCc1ccccc1)C2	2.2%	inactive	–
CN(C)c1ccc(/C=C2\NC(=S)N(Cc3ccccc3)C2=O)cc1	23.7%	–	207% (active)
COC(=O)[C@]12CCCCC=C1N(Cc1ccco1)C(=O)[C@H](CC(=O)NCCCCc1ccccc1)C2	0.4%	inactive	–

Compound	GFP+ MAC1+ double positive	outcome	normalized GFP-positive differentiation
CCC(=O)N1Cc2cc(C(=O)NCc3cccc(F)c3)nc(-c3cccc(C4=CCCC4)c3)c2[C@H]1CCO	0.5%	inactive	–
CCCCn1nnnc1C(c1cc2ccccc2o1)N(C)Cc1ccc(Cl)c(Cl)c1 (stereo unspecified)	0.9%	inactive	–
COc1ccc(N(CC(=O)N2CCCCCC2)S(=O)(=O)c2ccccc2)cc1	2.2%	inactive	–
CC1(C(=O)O)CCCN(C(=O)/C=C/c2ccccc2)C1 (stereo unspecified)	2.1%	inactive	–
COc1ccc(C(C(=O)Nc2c(C)cccc2C)N2CCN(c3ccc(C)cc3)CC2)cc1 (stereo unspecified)	2%	inactive	–
COc1ccc(CCN=C2SCC(=O)N2Cc2ccccc2)cc1OC	0.1%	inactive	–
CC(C)CNC(=O)COC(=O)/C=C/c1ccco1	0.7%	inactive	–
COc1cc(/C=C2/SC(=S)N(Cc3ccccc3)C2=O)cc(OC)c1O	6.9%	–	111% (active)
c1ccc(COc2nsnc2N2CCOCC2)cc1	2.7%	inactive	–
CCN1CCCC1CNC(=O)c1cc2c(=O)n(C)c3ccccc3c2n1C (stereo unspecified)	0.5%	inactive	–
Cc1ccc(-n2c(SCC(=O)Nc3ncc(Cl)cc3Cl)nc3ccccc32)cc1	11.5%	–	162% (active)
COc1cccc(NC(=O)[C@H](Cc2c[nH]c3ccccc23)NC(=O)[C@@H]2Cc3ccccc3CN2)c1	5.1%	–	8.43% (active)
O=C(NCc1cccnc1)c1cc(C2CCCN(C(=O)C3CCCCC3)C2)on1 (stereo unspecified)	0.6%	inactive	–
COC(=O)C[C@@H]1C=C[C@@H](NS(=O)(=O)c2cccc(OC)c2)[C@@H](CO)O1	1.6%	inactive	–
O=C(CN(c1ccccc1)S(=O)(=O)c1ccc(Cl)cc1)Nc1ccccc1C(=O)N1CCCC1	17.3%	–	34.3% (active)
CCOC(=O)[C@]12CCC=C1N(Cc1cccc3ccccc13)C(=O)[C@H](CC(=O)NCc1cccc(C(F)(F)F)c1)C2	0.3%	inactive	–
CC1CCCCN1C(=O)Cn1c(=O)oc2cc(S(=O)(=O)N3CCCCC3)ccc21 (stereo unspecified)	6.7%	–	53.2% (active)
CCC(C(=O)NCc1ccccc1)n1c(Cc2cc(F)cc(F)c2)nc2ccccc21 (stereo unspecified)	2%	inactive	–
O=S1(=O)CC(N2CCN(c3ccccn3)CC2)CN1Cc1ccc(F)cc1 (stereo unspecified)	0.9%	inactive	–
COC(=O)[C@]12CCCCC=C1N(CCC1=CCCCC1)C(=O)[C@H](CC(=O)NCC1CCCCC1)C2	1.7%	inactive	–
CCOC(=O)C1=C(CN2CCc3ccccc32)NC(=O)NC1c1ccc(Cl)cc1 (stereo unspecified)	3.7%	inactive	–
